From PubChem BioAssay (NCATS)
Results filed as inconclusive are left out. Values without a mark were called inactive. Calls of active or inactive are those of the source. Calls follow the shape of the dose curve; as a rule, active = well fitted inhibition curve with a large enough effect; inconclusive = small, poorly fitted or top-dose-only effect; inactive = flat fitted curve, though single readings scatter.

biological target: Voltage-gated inwardly rectifying potassium channel KCNH2 (Homo sapiens) (UniProt Q12809); assay: qHTS Assay for Small Molecule Inhibitors of the Human hERG Channel Activity (AID 588834); settings: U2OS BacMam hERG, FluxOR thallium flux fluorescence; series mostly up to 46.1 µM; activity change, negative = inhibition: at the top concentration;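 also: lower thallium flux fluorescence means stronger hERG block; nearly all actives have a fitted effect of over 50% in size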; as to activity change, negative = inhibition: top concentration of the series differs between compounds
Sequence (Q12809 whole entry, looked up): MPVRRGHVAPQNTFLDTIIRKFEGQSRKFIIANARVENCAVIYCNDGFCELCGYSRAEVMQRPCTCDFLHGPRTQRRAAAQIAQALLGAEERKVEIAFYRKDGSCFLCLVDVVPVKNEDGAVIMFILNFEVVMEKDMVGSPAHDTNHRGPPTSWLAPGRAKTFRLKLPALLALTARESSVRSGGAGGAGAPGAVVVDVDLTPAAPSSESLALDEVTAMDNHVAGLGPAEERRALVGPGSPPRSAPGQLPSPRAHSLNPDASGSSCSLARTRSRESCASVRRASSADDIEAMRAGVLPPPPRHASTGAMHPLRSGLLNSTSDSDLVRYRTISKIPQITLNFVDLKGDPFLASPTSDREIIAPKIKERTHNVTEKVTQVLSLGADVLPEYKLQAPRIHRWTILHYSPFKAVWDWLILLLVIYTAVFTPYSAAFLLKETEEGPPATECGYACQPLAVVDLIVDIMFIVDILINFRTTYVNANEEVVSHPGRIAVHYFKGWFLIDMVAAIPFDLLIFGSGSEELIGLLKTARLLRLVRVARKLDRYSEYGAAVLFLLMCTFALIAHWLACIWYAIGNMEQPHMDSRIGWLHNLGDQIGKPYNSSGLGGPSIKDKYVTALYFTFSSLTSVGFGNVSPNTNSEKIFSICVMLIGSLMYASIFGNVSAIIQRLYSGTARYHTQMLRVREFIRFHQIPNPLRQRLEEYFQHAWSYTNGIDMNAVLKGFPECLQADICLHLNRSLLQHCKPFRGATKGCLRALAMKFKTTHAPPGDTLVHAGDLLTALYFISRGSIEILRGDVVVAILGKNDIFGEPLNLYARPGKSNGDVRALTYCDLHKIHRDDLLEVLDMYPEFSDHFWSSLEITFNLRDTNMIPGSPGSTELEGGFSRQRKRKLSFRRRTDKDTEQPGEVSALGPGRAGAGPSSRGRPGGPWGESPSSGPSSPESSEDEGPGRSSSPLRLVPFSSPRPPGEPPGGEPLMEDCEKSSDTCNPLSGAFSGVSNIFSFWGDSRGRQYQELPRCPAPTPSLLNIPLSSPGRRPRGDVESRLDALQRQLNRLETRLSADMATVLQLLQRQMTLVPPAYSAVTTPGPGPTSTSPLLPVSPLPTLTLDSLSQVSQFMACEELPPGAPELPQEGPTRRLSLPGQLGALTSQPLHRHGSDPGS
Method in brief: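 U2OS cells transduced with hERG via BacMam (MOI ~100), plated 2000/well, loaded with FluxOR thallium dye, compound ~10 min, then stimulation buffer; fluorescence decrease read kinetically; AC50 from Hill fits.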
% is scaled to controls: 0 for no effect and ±100 for the full control effect; potency is read from the fitted curve at half-maximal effect.

In the case of `CNc1ccc2oc(C[C@H]3O[C@@]4(CC[C@H]3C)O[C@H]([C@H](C)C(=O)c3ccc[nH]3)[C@H](C)C[C@H]4C)nc2c1C(=O)O`, the Potency is reported as 3.16 µM (active).
For `Oc1ccc2c3c1O[C@H]1c4[nH]c5ccccc5c4C[C@@]4(O)C(C2)N(CC2CC2)CCC314` (stereo not given in full), the Potency was 0.794 µM (active).
In the case of `CCCN(CCC)[C@H]1CCc2c(F)ccc(O)c2C1`, the Potency is reported as 7.08 µM (active).
For `CCCN(CCC)CCc1c[nH]c2ccc(C(N)=O)cc12`, the Potency was 6.31 µM (active).
`CN1CCC(c2c[nH]c3ccc(O)cc23)CC1` was tested, and the Potency was 2 µM (active).
In the case of `CC(N)Cc1c[nH]c2ccc(OCc3cccs3)cc12` (stereo not given), the Potency is reported as 2.82 µM (active).
For `COC(=O)N1CCN(C(=O)Cc2ccc(Cl)c(Cl)c2)C(CN2CCCC2)C1` (stereo not given), the Potency was 11.2 µM (active).
`O=S1(=O)N(CCN2CC=C(c3c[nH]c4cc(F)ccc34)CC2)c2cccc3c2N1CCC3` was tested, and the Potency was 7.08 µM (active).

Point of comparison: `CC(=O)NBr`, “activity change, negative = inhibition” value -18.6%. Against it:
- O=[N+]([O-])c1cc(O)c(O)c([N+](=O)[O-])c1 — higher, 7.24%
- C[Se]C[C@H](N)C(=O)O — higher, 0.222%
- NC(C(=O)O)c1cc(=O)[nH]o1 (stereo not given) — higher, 7.78%
- NC(N)=NOCC[C@H](N)C(=O)O — higher, 9.76%
- COc1ccc2c(c1)/C(=C/c1cnc[nH]1)C(=O)N2 — higher, 1.48%
- O=[N+]([O-])c1ccc2nc(N3CCNCC3)ccc2c1 — lower, -53.1%
- CC(=O)c1c(O)c(C)c(O)c(Cc2c(O)c3c(c(C(=O)/C=C/c4ccccc4)c2O)OC(C)(C)C=C3)c1O — higher, -5.95%
- COc1ccc2c(c1)C13CCCCC1C(C2)N(C)CC3 (stereo not given) — lower, -27.6%
- CCN(CCCl)Cc1ccccc1Br — higher, -0.545%
- NC(=O)CI — higher, 22.4%
- NNC(=O)c1ccc(O)cc1 — higher, 2.09%
- Cc1o[nH]c(=O)c1CC(N)C(=O)O (stereo not given) — higher, 19.3%
- CC(N)[C@H](O)c1ccc(O)c(O)c1 (stereo not given in full) — higher, 5.43%
- NC(N)=Nc1ccc2[nH]c3c(c2c1)C[C@@]1(O)[C@H]2Cc4ccc(O)c5c4[C@@]1(CCN2CC1CC1)[C@H]3O5 — higher, 5.32%
- COc1ccc2[nH]cc(CCN)c2c1 — higher, 0.471%
- CN(N=O)c1ccc(O)c(O)c1 — higher, -4.18%
- N[C@@H](CCl)C(=O)O — higher, 5.27%
- Cc1[nH]c2ccc(O)cc2c1CCN — higher, 0.774%
- NCCCP(=O)(O)O — higher, 8.66%
- CN(N=O)c1cc(O)ccc1O — higher, 12.7%
- NC(CCCCCP(=O)(O)O)C(=O)O (stereo not given) — higher, 4.45%
